# In PubChem BioAssay AID504444 (National Center for Advancing Translational Sciences (NCATS), 2011):
# Hit rate of the full screen: of about 360,000 compounds, about 7,500 (2.1%) were called active. Inconclusive results (about 20%) are left out. The list comes from a sample in which actives are over-represented; it also holds similar structures and randomly drawn compounds. Unmarked numbers belong to inactive results. Calls come from the whole dose curve; as a rule, active = well fitted inhibition curve with a large enough effect; inconclusive = small, poorly fitted or top-dose-only effect, or effect the other way; inactive = flat fitted curve, though single readings scatter.
# Assay: Nrf2 qHTS screen for inhibitors; note: nearly all actives have a fitted effect of over 60% in size
# Conditions: A549 ARE-Fluc reporter, luciferase luminescence, 18-24 h; series mostly up to 46 µM; activity change, negative = inhibition: at the top concentration
# Method in brief: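 Nrf2 function is reported as luminescence of an ARE-controlled luciferase in A549 cells. Compounds were tested at several concentrations, and a CellTiter-Fluor read on the same wells flagged cytotoxicity.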
# % is set by controls: 0 for no effect and ±100 for the full control effect; potency is the fitted concentration of half-maximal effect.
SMILES,"activity change, negative = inhibition",Potency
CC1CC(C)CN(S(=O)(=O)c2ccc(C(=O)NN3CCOCC3)cc2)C1 (stereo not drawn),-13.9%,–
O=C(NC(Nc1nc2ccc([N+](=O)[O-])cc2s1)(C(F)(F)F)C(F)(F)F)c1ccccc1,–,2.59 µM (active)
Cc1ccc(C(=O)CSc2nc(-c3ccccc3)nc3c2CCCC3)c(C)c1,-6.25%,–
COc1ccc(-c2sc3ccc(OC)cc3c2C#Cc2ccccn2)cc1,11.5%,–
Cc1nc(SCC(=O)NC2CCCCC2C)c(C#N)c(C)c1C (stereo not drawn),16.3%,–
CCCCn1nc(C(=O)Nc2cccc(C(=O)NC3CC3)c2)c2ccccc2c1=O,-23.9%,–
O=C(CN1C(=O)c2ccccc2S1(=O)=O)N1CCc2ccccc21,–,4.11 µM (active)
Cc1cccc(C(C)C)c1NC(=O)C(NS(=O)(=O)c1cccc2nsnc12)c1ccccc1 (stereo not drawn),4.2%,–
CCOc1ccc(NC(=O)c2ccc(NC(=O)COC(=O)c3ccc(NC(=O)CC#N)cc3)cc2)cc1,12.3%,–
CC(C)(C)OC(=O)NCCCCCNC(=O)c1[nH]cnc1C(=O)Nc1nccs1,-19.6%,–
O=C(Cc1ccc(NC(=O)C2CCCN(C(=O)C3CCCCC3)C2)cc1)Nc1cccc(C(=O)N2CCCCC2)c1 (stereo not drawn),-0.45%,–
CCN(C[C@H]1N[C@@](Cc2ccccc2)(C(=O)OC)[C@H]2C(=O)N(Cc3ccccc3)C(=O)[C@@H]12)C(=O)c1ccc(C)cc1,-0.16%,–
C=CCNC(=O)c1cc2nc(C3CC3)cc(C(F)F)n2n1,-19.8%,–
Cc1cccc(-n2ncc(C(=O)N3CCC(C)CC3)c2C2CCN(C(=O)OC(C)(C)C)CC2)c1,19.3%,–
O=C(CN1C(=O)NC(Cc2ccccc2)(Cc2ccccc2)C1=O)NCC1CCCCC1,–,23.1 µM (active)
O=C(Nc1nc2c(F)cc(F)cc2s1)C1COc2ccccc2O1 (stereo not drawn),0%,–
CCC1CCCCN1C(=S)NC(=O)c1ccco1 (stereo not drawn),1.83%,–
CC(C)(C)c1cc(C(=O)NN)n(Cc2ccc(Cl)cc2Cl)n1,-13.1%,–
O=C(NCCC(=O)N1O[C@@H]2C=C[C@H]1C2)OCC1c2ccccc2-c2ccccc21,12%,–
CCN(CC)CCn1c(N)c(S(=O)(=O)c2ccccc2)c2nc3ccccc3nc21,-2.15%,–
COc1cc(Cl)ccc1Nc1ncc(C(=O)N2CCN(c3ccccc3OC)CC2)c2ccccc12,1.91% [at 9.27 µM],–
O=C(Nc1ccc(Cl)cc1)c1cccc(OC(=S)N2CCOCC2)c1,–,23.1 µM (active)
COC(=O)c1cc2nc(-c3ccccc3)cc(C(F)(F)F)n2n1,10.2%,–
COc1cccc(NC(=O)CSc2cc(=O)n(C)c3ccc(Cl)cc23)c1,-28%,–

SMILES,"activity change, negative = inhibition",Potency
CC(C)(CNC(=O)Cc1ccc(Cl)cc1Cl)N1CCOCC1,1.4%,–
Cc1cc(C(=O)NC2CCCc3c2cnn3-c2cccc(C)c2C)c(C)o1 (stereo not drawn),–,3.66 µM (active)
CN(C)c1ccc(-n2cccc2/C=C2/SC(=Nc3ccc(F)cc3)NC2=O)cc1,-10.4%,–
COc1ccc(S(=O)(=O)N2C[C@H]3CON(C)[C@H]3C[C@H]2c2cccc(Br)c2)cc1,-18.2%,–
Clc1ccc2c(c1)C1=C(C(c3ccncc3)O2)C(c2ccc(Br)cc2)n2ncnc2N1 (stereo not drawn),–,13 µM (active)
COc1ccc2cc(C3=CC(=O)C[C@H](c4ccc5c(c4)OCO5)C3)ccc2c1,-11.8%,–
COc1ccccc1-c1ccnc2[nH]n(-c3ccccc3)c(=O)c12,-1.14%,–
COc1cccc(CNS(=O)(=O)c2ccc3c(c2)CC(C)N3C(=O)C2CCC2)c1 (stereo not drawn),–,11.6 µM (active)
CCOC(=O)C/C(C)=N\Nc1ccc([N+](=O)[O-])cc1[N+](=O)[O-],-12.2%,–
COc1ccc(CCNC(=O)CCCCn2c(=O)c3ccccc3n(Cc3ccccc3)c2=O)cc1OC,-8.95%,–
Cc1cccc(NC(=O)CSc2nc(-c3ccco3)cc(C(F)(F)F)n2)c1C,6.45%,–
Cc1cccc(NC(=S)N2CCC(C(=O)c3ccc(F)cc3)CC2)c1,9.61%,–
COc1ccc(CCNC(=O)CSc2nc(-c3ccc(OC)c(OC)c3)ccc2C#N)cc1,–,18.4 µM (active)
COc1ccc(NS(=O)(=O)c2cc(NC(=O)/C=C/c3cc(OC)c(OC)c(OC)c3)ccc2N2CCCCC2)cc1,-12.4%,–
Cn1c2ccccc2c2c(C(=O)N3CCN(c4ccc(F)cc4)CC3)cn(C3CCCC3)c(=O)c21,–,25.9 µM (active)
Cc1nc2ccn(Cc3cccnc3)c(=O)c2cc1C(=O)N1CCN(c2ccccc2F)CC1,20.3%,–
COc1ccc(CCNC(=O)c2nnc(CS(=O)(=O)c3ccccc3)o2)cc1OC,1.63%,–
CN(CC(=O)Nc1ccc(OC(F)F)cc1)S(=O)(=O)/C=C/c1ccccc1,-13.5%,–
CCn1c2ccccc2c2nnc(SCC(=O)O)nc21,7.55%,–
O=C(O)CC/C(=N\NC(=O)c1ccc(F)cc1)c1ccc(Br)cc1,7.74%,–
COc1ccc(C(=O)Nc2c(Cl)cc(Cl)cc2C(=O)N2CCC(C)CC2)cc1,9.22%,–
CCOc1ccc(CCNC(=O)c2cc3c(=O)n(C)c4ccccc4c3n2C)cc1,-11.9%,–
Cc1ccc(-c2cnc(NCc3ccc(C(C)C)cc3)n2C)cc1,-27.5%,–
CC1CCCCN1S(=O)(=O)CCNC(=O)c1ccccc1 (stereo not drawn),0.728%,–
